# Measurements taken from the supplement of paper PMC8728848.
# About 410 targets per protein were measured; listed, in parts, are those with the strongest signals and a random draw of the rest.
# Legend:
# Assay in all cases: glycan array binding signal (z-score within array); higher = stronger binding
# Conditions in all cases: glycan notation: IUPAC condensed, linker removed
# [1] = target: Gal(b1-4)GlcNAc(b1-3)Gal(b1-4)GlcNAc(b1-6)[Gal(b1-3)]GalNAc
# Method in brief: (§1)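 From the Consortium for Functional Glycomics database, 3228 arrays were curated, keeping only those whose protein sequence was available. Binding is given as a within-array Z-score averaged across arrays sharing a protein sequence and across linkers. Negative Z-scores can be read as non-binding.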
# [2] = target: Gal3S(b1-4)[Fuc(a1-3)]GlcNAc6S
# Method in brief: as §1
# Gal3S6S(b1-4)GlcNAc6S = target: Gal3S6S(b1-4)GlcNAc6S
# Method in brief: as §1
# Gal6P(b1-4)GlcNAc = target: Gal6P(b1-4)GlcNAc
# Method in brief: as §1
# GalNAc(b1-4)GlcNAc = target: GalNAc(b1-4)GlcNAc
# Method in brief: as §1
# GalNAc4S6S(b1-4)GlcNAc = target: GalNAc4S6S(b1-4)GlcNAc
# Method in brief: as §1
# GalNAc6S(b1-4)GlcNAc = target: GalNAc6S(b1-4)GlcNAc
# Method in brief: as §1
# Glc(b1-4)Glc = target: Glc(b1-4)Glc
# Method in brief: as §1
# [3] = target: GlcNAc(a1-4)Gal(b1-4)GlcNAc
# Method in brief: as §1
# [4] = target: GlcNAc(a1-4)Gal(b1-4)GlcNAc(b1-3)Gal(b1-4)GlcNAc(b1-3)Gal(b1-4)GlcNAc
# Method in brief: as §1
# [5] = target: GlcNAc(b1-3)Gal(b1-4)GlcNAc(b1-3)Gal(b1-4)GlcNAc
# Method in brief: as §1
# [6] = target: GlcNAc(b1-3)Gal(b1-4)GlcNAc(b1-3)Gal(b1-4)GlcNAc(b1-2)Man(a1-3)[GlcNAc(b1-3)Gal(b1-4)GlcNAc(b1-3)Gal(b1-4)GlcNAc(b1-2)Man(a1-6)]Man(b1-4)GlcNAc(b1-4)[Fuc(a1-6)]GlcNAc
# Method in brief: as §1
# [7] = target: GlcNAc(b1-6)Gal(b1-4)GlcNAc
# Method in brief: as §1
# [8] = target: GlcNAc6S(b1-3)Gal(b1-4)GlcNAc
# Method in brief: as §1
# [9] = target: Man(a1-2)Man(a1-3)[Man(a1-2)Man(a1-6)]Man
# Method in brief: as §1
# [10] = target: Man(a1-2)Man(a1-6)[Man(a1-3)]Man(a1-6)[Man(a1-2)Man(a1-2)Man(a1-3)]Man
# Method in brief: as §1
# [11] = target: Man(a1-3)[Man(a1-6)]Man(b1-4)GlcNAc(b1-4)[Fuc(a1-6)]GlcNAc
# Method in brief: as §1
# [12] = target: Neu5Ac(a2-3)Gal(b1-3)GalNAc
# Method in brief: as §1
# [13] = target: Neu5Ac(a2-3)Gal(b1-3)GalNAc(b1-4)[Neu5Ac(a2-3)]Gal(b1-4)Glc
# Method in brief: as §1
# [14] = target: Neu5Ac(a2-3)Gal(b1-3)GalNAc(b1-4)[Neu5Ac(a2-8)Neu5Ac(a2-3)]Gal(b1-4)Glc
# Method in brief: as §1
# [15] = target: Neu5Ac(a2-3)Gal(b1-4)GlcNAc(b1-2)Man(a1-3)[Neu5Ac(a2-3)Gal(b1-4)GlcNAc(b1-2)Man(a1-6)]Man(b1-4)GlcNAc(b1-4)[Fuc(a1-6)]GlcNAc
# Method in brief: as §1
# [16] = target: Neu5Ac(a2-3)Gal(b1-4)GlcNAc(b1-3)Gal(b1-4)GlcNAc
# Method in brief: as §1
# [17] = target: Neu5Ac(a2-6)Gal(b1-4)GlcNAc(b1-2)Man
# Method in brief: as §1
# [18] = target: Neu5Ac(a2-6)Gal(b1-4)GlcNAc(b1-2)Man(a1-6)[Man(a1-3)]Man(b1-4)GlcNAc(b1-4)GlcNAc
# Method in brief: as §1
# [19] = target: Neu5Ac(a2-6)Gal(b1-4)GlcNAc(b1-3)Gal(b1-3)GlcNAc
# Method in brief: as §1
# [20] = target: Neu5Ac(a2-6)GalNAc(b1-4)GlcNAc6S
# Method in brief: as §1
# [21] = target: Neu5Ac(a2-8)Neu5Ac(a2-3)Gal(b1-3)GalNAc(b1-4)[Neu5Ac(a2-3)]Gal(b1-4)Glc
# Method in brief: as §1
# [22] = target: Neu5Ac(a2-8)Neu5Ac(a2-8)Neu5Ac(a2-8)Neu5Ac(a2-3)[GalNAc(b1-4)]Gal(b1-4)Glc
# Method in brief: as §1
# [23] = target: Neu5Ac9Ac(a2-3)Gal(b1-3)GlcNAc
# Method in brief: as §1
# Neu5Gc(a2-6)GalNAc = target: Neu5Gc(a2-6)GalNAc
# Method in brief: as §1
binder,measurement,setting,value
"AT1G80310(18) (Arabidopsis thaliana), Q0WP36 (protein) METTTTPLLPGDRSRCGWLRRRLRLKNPLSSELSGAVGDLGTFIPIVLTLTLVSNLDLSTTLIFTGFYNIATGLLFDIPMPVQPMKSIAAVAVSESPHLTPSQIAAAGASTAATLLLLGATGAMSFLYNIIPLPVVRGVQLSQGLQFAFTAIKYVRFNYDTATLKPSSSPRIWLGLDGLILALAALLFIILSTGSGNDREAEDGDLAETSSNESQSRRRRLRLLSSIPSALIVFALGLVLCFIRDPSIFKDLKFGPSKFHILRISWDDWKIGFLRAAIPQIPLSVLNSVIAVCKLSNDLFDKELSATTVSISVGVMNLIGCWFGAMPVCHGAGGLAGQYRFGARSGLSVIFLGIGKLIVGLVFGNSFVRILSQFPIGILGVLLLFAGIELAMASKDMNSKEDSFIMLVCAAVSMTGSSAALGFGCGVVLYLLLKLRTLDCSSVTLFSRSSDESQVDSEAAPRDV",glycan array binding signal (z-score),[1],-0.516
same,glycan array binding signal (z-score),[2],-0.286
same,glycan array binding signal (z-score),Gal3S6S(b1-4)GlcNAc6S,0.953
same,glycan array binding signal (z-score),Gal6P(b1-4)GlcNAc,0.119
same,glycan array binding signal (z-score),GalNAc(b1-4)GlcNAc,3.09
same,glycan array binding signal (z-score),GalNAc4S6S(b1-4)GlcNAc,3.56
same,glycan array binding signal (z-score),GalNAc6S(b1-4)GlcNAc,2.89
same,glycan array binding signal (z-score),Glc(b1-4)Glc,1.3
same,glycan array binding signal (z-score),[3],-0.622
same,glycan array binding signal (z-score),[4],0.229
same,glycan array binding signal (z-score),[5],-0.512
same,glycan array binding signal (z-score),[6],1.31
same,glycan array binding signal (z-score),[7],-0.608
same,glycan array binding signal (z-score),[8],0.436
same,glycan array binding signal (z-score),[9],-0.796
same,glycan array binding signal (z-score),[10],-0.243
same,glycan array binding signal (z-score),[11],-0.517
same,glycan array binding signal (z-score),[12],0.654
same,glycan array binding signal (z-score),[13],-0.383
same,glycan array binding signal (z-score),[14],4.16
same,glycan array binding signal (z-score),[15],-0.895
same,glycan array binding signal (z-score),[16],-0.967
same,glycan array binding signal (z-score),[17],-0.534
same,glycan array binding signal (z-score),[18],-0.892
same,glycan array binding signal (z-score),[19],-0.646
same,glycan array binding signal (z-score),[20],-0.543
same,glycan array binding signal (z-score),[21],-0.86
same,glycan array binding signal (z-score),[22],-0.09
same,glycan array binding signal (z-score),[23],-0.052
same,glycan array binding signal (z-score),Neu5Gc(a2-6)GalNAc,0.551
